The structures appear in SMILES notation. Compounds without any hit were thinned out: in the full panel of roughly 83,000, 20% have a hit.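 Compound tested at a single concentration for 48 hours in 96-well plates; a percent growth value below 10 was scored as active.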 A number with no mark means an inactive call. Active and inactive are the calls of the source.

This experiment relates to SF-539 CNS. The experiment can be described thus: NCI-60 one-dose screen, 48 h (100 = growth as untreated, 0 = no growth, -100 = all killed). To be noted: 10 µM.
As to `COc1ccc(/C=C2\CCCC3=C2NC(N)=NC3c2ccc(OC)cc2)cc1` (stereo not given), the growth is 107%.

As to `CN(C)CCCOc1cccc(NC2=C(Cl)C(=O)C(Nc3cccc(OCCCN(C)C)c3)=C(Cl)C2=O)c1`, the growth was -77.7% (active). Then `N#CC1=C(N)Oc2cc(N)ccc2C1c1cccnc1` (stereo not given), with 96.1%; and `COc1cc(/C=C/c2cc(/C=C/c3ccc(O)c(OC)c3)n(C(=O)Nc3ccc(C)cc3)n2)ccc1O`, with 5.95% (active); and `Cc1ccc(-n2nnnc2N)c(C)c1`, with 123%.

As to `CCCCN(CCCC)C(=O)[C@H](CC)[C@@H]1CC[C@@H](C)[C@@H]([C@H](C)[C@@H](O)[C@@H](C)C(=O)[C@H](CC)C2O[C@]3(C=C[C@@H](O)[C@]4(CC[C@@](C)([C@H]5CC[C@](O)(CC)[C@H](C)O5)O4)O3)[C@H](C)C[C@@H]2C)O1` (stereo not given in full), the growth was 16.9%. With `COc1ccc2c(c1)C(=O)/C(=C/c1ccc([N+](=O)[O-])o1)O2` the figure was -49.8% (active); with `Cc1ccc(S(=O)(=O)N(C)CCCCCC(=O)O)cc1`, 97.9%; with `NC1=NC(c2ccc(Cl)cc2)C2=C(N1)/C(=C/c1ccc(Cl)cc1)CCC2` (stereo not given), 121%. With `S=C(NCc1ccccc1)NCc1ccccc1` the figure was 101%; with `COc1cc2cc(Oc3ccc(NC(=O)c4ccccc4)cc3)c(C)nc2cc1OC`, 97.6%; with `Cc1c(Cl)cccc1NC(=O)CN1CCOCC1`, 106%. For the compound `C=CCN(CC=C)C(=O)[C@H](CC)[C@@H]1CC[C@@H](C)[C@@H]([C@H](C)[C@@H](O)[C@@H](C)C(=O)[C@H](CC)C2O[C@]3(C=CC(=O)[C@]4(CC[C@@](C)([C@H]5CC[C@](O)(CC)[C@H](C)O5)O4)O3)[C@H](C)C[C@@H]2C)O1` (stereo not given in full), the growth is 53.2%. Then `CCN1CCN(CCC(=O)Nc2cccc(-n3cc(-c4ccncc4)c(-c4ccc(Cl)c(OC)c4)n3)c2)CC1`, with -51.9% (active).

On to `Nc1ccn(Cc2nnc(CCC(=O)c3nc4ccccc4[nH]3)o2)c(=O)n1`, for which the growth was 86.8%. Then `Cc1ccc2nc(Cl)c(-c3nc4ccccc4o3)cc2c1`, with 99.2%. With `C/C=C/CSC(C)(C)C(=O)NC` the figure was 100%; with `COc1cc2c(Nc3ccc(S(N)(=O)=O)cc3)ncnc2c(OC)c1OC`, 99.3%; with `CC(=O)OC1C=CC(OC(C)=O)O1` (stereo not given), 112%. With `CC(=O)C1N=NCC1c1ccccc1` (stereo not given) the figure was 103%. As for `O=C(CN(C1CCCCC1)C1CCCCC1)Nc1ccc(S(=O)(=O)c2ccc(NC(=O)CN(C3CCCCC3)C3CCCCC3)cc2)cc1`, the growth is -89.9% (active). Then `Cc1c[nH]c(=O)n(Cc2nnc(CCC(=O)c3nc4ccccc4[nH]3)o2)c1=O`, with -15.2% (active); and `O=C(CCn1cnc2c(cc(-c3ccccc3)n2-c2ccccc2)c1=O)Nc1ccc(F)cc1`, with 76.2%; and `CN(C)CCOc1cccc(NC2=C(Cl)C(=O)C(Nc3cccc(OCCN(C)C)c3)=C(Cl)C2=O)c1`, with -86.4% (active).

For `CN1CCN(CCC(=O)Nc2cccc(-n3cc(-c4ccncc4)c(-c4ccc(Cl)c(O)c4)n3)c2)CC1`, the growth is -4.71% (active).

For `CC(=O)Nc1ccc(CC[C@H]2CCC/C=C/[C@@H]3C[C@H](O)C[C@H]3[C@H](O)/C=C/C(=O)O2)cc1`, the growth is 25.3%.

On to `CN(C)CCN(Cc1ccccc1)c1ccc2ccccc2n1`, for which the growth is 106%. With `C/C(=N\O)c1ccc(NC(=O)CSc2nnc(-c3ccccc3)n2-c2ccccc2)cc1` the figure was 52.6%. Then `CCC(CC)n1c(C)cc(=O)n1C(CC)CC`, with 96.7%; and `CC[C@@H](C(=O)[C@H](C)[C@H](O)[C@@H](C)[C@H]1O[C@H]([C@@H](CC)C(=O)O)CC[C@H]1C)C1O[C@]2(C=C[C@@H](O)[C@]3(CC[C@@](C)([C@H]4CC[C@](O)(CC)[C@H](C)O4)O3)O2)[C@H](C)C[C@@H]1C` (stereo not given in full), with 2.48% (active). With `O=C(O)c1cc([N+](=O)[O-])ccc1Oc1ccccc1` the figure was 94.6%; with `O=[N+]([O-])c1cccc(/C=N/NC(=S)NC23CC4CC(CC(C4)C2)C3)c1`, 92.3%. For `COc1cc(C(=O)n2nc(-c3cc(OC)c(OC)c(OC)c3)nc2N)cc(OC)c1OC`, the growth was 96.6%. On to `COc1ccc(-c2n[nH]nc2-c2cc(OC)c(OC)c(OC)c2)cc1`, for which the growth was 10.3%. Then `C=CCN(CC=C)C(=O)[C@H](CC)[C@@H]1CC[C@@H](C)[C@@H]([C@H](C)[C@@H](O)[C@@H](C)C(=O)[C@H](CC)C2O[C@]3(C=C[C@@H](O)[C@]4(CC[C@@](C)([C@H]5CC[C@](O)(CC)[C@H](C)O5)O4)O3)[C@H](C)C[C@@H]2C)O1` (stereo not given in full), with 29.1%. With `O=C(Nc1cccc2c1CCCC2)c1cc2ccccc2cc1O` the figure was 34.2%; with `O=C1/C=C/[C@@H](O)[C@@H]2C[C@@H](O)C[C@H]2/C=C/CCC[C@H](CCc2ccc(NC(=S)Nc3ccc4c(c3)C(=O)OC43c4ccc(O)cc4Oc4cc(O)ccc43)cc2)O1`, 29.4%; with `COc1cc(/C=C/c2cc(/C=C/c3ccc(O)c(OC)c3)nc(N)n2)ccc1O`, 11.9%.

`CC(=O)Oc1cc(OC(C)=O)c2ccccc2c1OC(C)=O`: the growth is 100%.

Turning to `CCOc1ccccc1/C=N\N=C\c1ccccc1O`, the growth is 107%.

Source of the values: PubChem BioAssay (NCI).
